LGR2 inh – Drosophila LGR2 receptor signaling inhibition. HEK293 LGR2, CRE-luciferase, bursicon-stimulated, 4 h. inhibition, % at 9.99 µM. hit rate 0.35% among 380,000. AID 720647;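 active means drop in luminescence signal, shown as inhibition above about 50% in the replicate tests, limit read from the data, passing the limit was not always enough; inconclusive means probably only some replicates passing the limit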;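 further: agonist challenge used bursicon conditioned medium at about half maximal strength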
TWEAK Fn14 block – blocks TWEAK-Fn14 interaction in a reporter cell assay. inhibition, % at 10 µM. TWEAK-stimulated Fn14 reporter cells, luciferase luminescence, 8 h. hit rate 2% among 360,000; in the data active means inhibition above about 50%
EWS-Fli inh – EWS/Fli transcriptional activity inhibition | hit rate 0.67% among 350,000 | inhibition, % at 12.6 µM | A673 NR0B1-luciferase reporter, viability-normalised | AID 651661;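 active means mean inhibition of at least 50% after viability correction, with every replicate also passing that limit; inconclusive means mean reaches 50% but only one of two replicates passes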;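 further: firefly luciferase signal divided by Alamar Blue viability fluorescence both relative to DMSO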
PAX8 reporter – PAX8 transcriptional activity inhibition; inhibition, % at 12.6 µM; RMG-I TPO-luciferase reporter, SteadyGlo, 24 h; AID 652154; hit rate 1.2% among 360,000;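 active means mean replicate inhibition at least 60% with every replicate also reaching 60%; inconclusive means only one of the two criteria is met; inactive means mean below 60% and not all replicates reaching 60%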;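 further: luciferase light reporting Pax8 driven TPO promoter activity; plate controls were median of neutral control wells for no effect and mitoxantrone controls for full effect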
TROY signal inh – blocks TROY-dependent signaling in reporter cells | Q293 LMP1-TROYcd NF-kB luciferase reporter, 4 h | hit rate 0.98% among 360,000 | AID 1347056 | inhibition, % at 10 µM;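 active means compounds whose plate-normalised and pattern-corrected inhibition of the luciferase reporter signal at the single screening dose is 50% or more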
DNA binder FP – small molecule DNA binding by fluorescence polarization | shares compounds with EWS-Fli inh | salmon sperm DNA acridine orange fluorescence polarization | AC35, µM (highest dose often 68 µM), for inactives: top-dose activity change, negative = DNA binding | hit rate 2% among 640;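 active means fitted curve reaches a 35% signal fall AC35 below twice the sample's top valid tested dose, actives reach about 48 µM in these data; inactive means the rest, including activity in the rising direction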;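 further: lower polarization ratio signals compound binding to DNA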
* marks the source's active call; other numbers are inactive results; [ ] = dose if it differs, or a comment. Compounds with a hit are over-represented: about 2.8% of the library has one in this group of screens.

CC(=O)NCCNC(=O)C1Cc2c(-c3cccc(NC(C)=O)c3)ccnc2O1 (stereo not given) was read as LGR2 inh 12, TWEAK Fn14 block 13, EWS-Fli inh -11, PAX8 reporter 8 and TROY signal inh -1.
For O=C(C[C@H]1CC[C@@H](NC(=O)C2CCOCC2)[C@@H](CO)O1)NCC1CC1 the results were LGR2 inh -8 and PAX8 reporter 1.
For O=C(CCCCl)Nc1nc(-c2ccc3c(c2)OCCO3)cs1 the results were LGR2 inh -71, TWEAK Fn14 block 51*, EWS-Fli inh 57*, PAX8 reporter -255, TROY signal inh 24 and DNA binder FP -5%.
Screening O=C(NCCN1CCOCC1)c1ccc(Cl)c(Cl)c1 returned LGR2 inh 4, TWEAK Fn14 block 2, EWS-Fli inh -4, PAX8 reporter 3 and TROY signal inh 2.
`COc1ccc(S(=O)(=O)N=Nc2c(O)[nH]c3ccccc23)cc1` gave TWEAK Fn14 block 19, EWS-Fli inh 53*, PAX8 reporter 14, TROY signal inh 10 and DNA binder FP -7%.
Screening CCCCCCCCNC(C)C(O)c1ccc(SC(C)C)cc1 (stereo not given) returned LGR2 inh 2, TWEAK Fn14 block -36, EWS-Fli inh 59*, PAX8 reporter -6, TROY signal inh 18 and DNA binder FP -7%.
C[C@@H]1CN([C@@H](C)CO)C(=O)c2ccccc2-c2ccccc2CO[C@@H]1CN(C)Cc1ccncc1 was read as LGR2 inh -29, EWS-Fli inh 2 and PAX8 reporter 3.
Screening CCNC(=O)c1cccc(S(=O)(=O)N2CCCCCC2)c1 returned LGR2 inh 15, TWEAK Fn14 block -9, EWS-Fli inh 67*, PAX8 reporter -12, TROY signal inh 8 and DNA binder FP -20%.
For CN1C(=O)c2cc(NC(=O)c3ccc(C(F)(F)F)cc3)ccc2OC[C@@H]2O[C@@H](CC(=O)NC3Cc4ccccc4C3)CC[C@H]21 the results were LGR2 inh 4, EWS-Fli inh 54*, PAX8 reporter 39 and DNA binder FP 0%.
Screening CC(=O)Oc1ccc(-c2ccc(C(=O)Nc3cccc(S(=O)(=O)N4CCOCC4)c3)cc2)cc1 returned LGR2 inh 44, TWEAK Fn14 block 4, EWS-Fli inh 59*, PAX8 reporter 41, TROY signal inh 38 and DNA binder FP -7%.
For COc1ccc(S(=O)(=O)N(C)C[C@H]2Oc3c(NC(=O)c4cc(C)nn4C)cccc3C(=O)N([C@@H](C)CO)C[C@H]2C)cc1 the results were LGR2 inh -6 and EWS-Fli inh -7.
C[C@@H]1CN([C@H](C)CO)C(=O)c2cc(NC(=O)CCCCCC(=O)Nc3ccccc3N)ccc2O[C@@H]1CN(C)Cc1ccc(Cl)c(Cl)c1 was read as LGR2 inh 14, EWS-Fli inh 69* and DNA binder FP -1%.
For COc1cc(/C=C/C(=O)O)ccc1O the results were TWEAK Fn14 block -6, EWS-Fli inh -6 and TROY signal inh -2.
Cc1ccc(S(=O)(=O)N(C)C[C@@H]2Oc3ccc(NC(=O)CCCCCC(=O)Nc4ccccc4N)cc3CC(=O)N([C@@H](C)CO)C[C@@H]2C)cc1 was read as LGR2 inh -14, EWS-Fli inh 56*, PAX8 reporter 20 and DNA binder FP -3%[56 µM].
Cn1c(SCC(=O)N2c3ccccc3Sc3ccccc32)nc2ccccc21 was read as LGR2 inh 18, TWEAK Fn14 block 1, EWS-Fli inh 9, PAX8 reporter 10 and TROY signal inh 0.
`C[C@@H]1CN([C@H](C)CO)C(=O)c2cccc(NC(=O)Nc3ccc(C(F)(F)F)cc3)c2O[C@@H]1CN(C)C(=O)Nc1cccc2ccccc12` gave LGR2 inh inconclusive and EWS-Fli inh 1.
For COc1ccc2c(c1)N(C)/C(=C/c1cccc[n+]1C)S2 the results were LGR2 inh -36, TWEAK Fn14 block -4, EWS-Fli inh 38, PAX8 reporter 49 and TROY signal inh 2.
For O=C(C[C@H]1C=C[C@H](NS(=O)(=O)c2ccc(F)cc2)[C@@H](CO)O1)NCc1ccncn1 the results were LGR2 inh -5, EWS-Fli inh 7 and PAX8 reporter 2.
COC(=O)C[C@@H]1CC[C@@H]2[C@@H](COc3ccc(NC(=O)Cc4cccs4)cc3C(=O)N2C)O1 was read as LGR2 inh -12, EWS-Fli inh 65*, PAX8 reporter 6 and DNA binder FP -20%.
For O=C(O)c1cccc(N/N=C/c2cccs2)c1 the results were LGR2 inh 100*, TWEAK Fn14 block 49, EWS-Fli inh 85*, PAX8 reporter 100*, TROY signal inh -63 and DNA binder FP -1%.
Screening O=C(N/N=C/c1cnc(N2CCCCC2)s1)c1ccc(C(F)(F)F)cc1 returned LGR2 inh 19, TWEAK Fn14 block 8, EWS-Fli inh 54*, PAX8 reporter 74*, TROY signal inh -26 and DNA binder FP 0%.
COc1ccc(/C=C/c2c([N+](=O)[O-])c(=O)n(C)c(=O)n2C)c(OC)c1 was read as LGR2 inh 24, TWEAK Fn14 block 45, EWS-Fli inh -13, PAX8 reporter 30 and TROY signal inh 5.
CN1c2ccc(-c3cccc(F)c3)cc2[C@@H]2[C@@H](CCN2C(=O)C2CCC2)[C@@H]1CO was read as LGR2 inh 1 and EWS-Fli inh -14.
`O=C(Nc1ccc(Cl)cn1)c1cc2ccccc2o1` gave TWEAK Fn14 block 46 and TROY signal inh 10.
CCOC(=O)C1CCCN(c2ncnc3c2cnn3-c2ccc(OC)cc2)C1 (stereo not given) was read as LGR2 inh -38, TWEAK Fn14 block 17 and TROY signal inh -9.
For COc1cccc(CN2[C@H](CO)[C@H](c3ccccc3)C23CN(C(=O)C2CC2)C3)c1 the results were LGR2 inh 4 and EWS-Fli inh 1.
Screening CN=c1scc(-c2cccs2)n1/N=C/c1ccccc1O returned LGR2 inh 100*, TWEAK Fn14 block 108*, EWS-Fli inh 93*, PAX8 reporter 118*, TROY signal inh 88* and DNA binder FP -7%.
COc1cccc(C#Cc2cnc3c(c2)C(=O)N([C@@H](C)CO)C[C@H](C)[C@H](CN(C)C)O3)c1 was read as LGR2 inh 23, EWS-Fli inh -8 and PAX8 reporter 8.
C(=Cc1c[nH]c2ccccc12)c1ccc2ccccc2n1 was read as LGR2 inh 89*, TWEAK Fn14 block 73*, EWS-Fli inh 67*, PAX8 reporter 49, TROY signal inh 33 and DNA binder FP 9%.

Compound activity from PubChem BioAssay.
